# Columns and labels:
# Assay in all cases: DAPPL (digital affinity profiling via proximity ligation, sequencing); 10 mM Tris-HCl pH 7.5, 50 mM NaCl, 1 mM DTT, 4% glycerol, room temperature, 30 min; GST-TFs on glutathione beads, 16-mer random dsDNA library, 0.1% formaldehyde crosslink after washing; high values mean tight binding
# FLI1 = biological target: T1, FLI1 (Homo sapiens, UniProt Q01543 1-452); settings: protein: recombinant; tags: N-terminal GST; dsDNA, one strand shown
# T1 sequence: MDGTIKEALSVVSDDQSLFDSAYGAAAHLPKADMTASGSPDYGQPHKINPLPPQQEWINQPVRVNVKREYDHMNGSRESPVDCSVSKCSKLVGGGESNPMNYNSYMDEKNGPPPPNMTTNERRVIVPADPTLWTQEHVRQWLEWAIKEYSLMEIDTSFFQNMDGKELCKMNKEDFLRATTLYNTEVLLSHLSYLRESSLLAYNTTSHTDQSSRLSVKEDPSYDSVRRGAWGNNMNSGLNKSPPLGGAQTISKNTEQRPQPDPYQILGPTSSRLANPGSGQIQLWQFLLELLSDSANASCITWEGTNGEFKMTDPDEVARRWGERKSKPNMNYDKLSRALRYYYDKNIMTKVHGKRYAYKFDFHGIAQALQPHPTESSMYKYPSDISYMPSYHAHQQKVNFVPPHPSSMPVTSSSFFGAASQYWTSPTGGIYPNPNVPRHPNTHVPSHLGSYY
# How it was run: (§1)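 A tag-only sample was pooled with DNA-barcoded human transcription factors that had been expressed in yeast as GST fusions and captured on glutathione beads. The pools were incubated for 30 min at room temperature with 200 nmole of a random double-stranded 16-mer DNA library in Tris/NaCl/DTT/glycerol buffer, then washed, crosslinked with 0.1% formaldehyde, proximity-ligated (BsaI/T4 ligase, 1 h, 37 °C), PCR-amplified and sequenced on an Illumina NextSeq500. Binding signal is each hexamer's read frequency for a factor divided by its frequency for the tag-only sample.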
# ELK1 = biological target: T2, ELK1 (Homo sapiens, UniProt P19419 1-428); settings: protein: recombinant; tags: N-terminal GST; dsDNA, one strand shown
# T2 sequence: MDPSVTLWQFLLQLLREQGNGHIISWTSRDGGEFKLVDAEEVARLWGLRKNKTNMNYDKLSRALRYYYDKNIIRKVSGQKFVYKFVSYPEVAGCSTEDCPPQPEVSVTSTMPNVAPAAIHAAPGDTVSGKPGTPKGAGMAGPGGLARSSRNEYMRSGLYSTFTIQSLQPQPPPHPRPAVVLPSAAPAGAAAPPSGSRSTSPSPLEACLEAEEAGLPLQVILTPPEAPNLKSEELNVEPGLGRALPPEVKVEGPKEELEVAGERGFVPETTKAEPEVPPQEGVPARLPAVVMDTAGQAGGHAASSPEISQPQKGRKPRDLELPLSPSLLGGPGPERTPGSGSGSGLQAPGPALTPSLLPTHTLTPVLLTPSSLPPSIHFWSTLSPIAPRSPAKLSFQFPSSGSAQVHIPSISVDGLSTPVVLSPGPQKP
# How it was run: as §1
# GABPA = biological target: T3, GABPA (Homo sapiens, UniProt Q06546 1-454); settings: protein: recombinant; tags: N-terminal GST; dsDNA, one strand shown
# T3 sequence: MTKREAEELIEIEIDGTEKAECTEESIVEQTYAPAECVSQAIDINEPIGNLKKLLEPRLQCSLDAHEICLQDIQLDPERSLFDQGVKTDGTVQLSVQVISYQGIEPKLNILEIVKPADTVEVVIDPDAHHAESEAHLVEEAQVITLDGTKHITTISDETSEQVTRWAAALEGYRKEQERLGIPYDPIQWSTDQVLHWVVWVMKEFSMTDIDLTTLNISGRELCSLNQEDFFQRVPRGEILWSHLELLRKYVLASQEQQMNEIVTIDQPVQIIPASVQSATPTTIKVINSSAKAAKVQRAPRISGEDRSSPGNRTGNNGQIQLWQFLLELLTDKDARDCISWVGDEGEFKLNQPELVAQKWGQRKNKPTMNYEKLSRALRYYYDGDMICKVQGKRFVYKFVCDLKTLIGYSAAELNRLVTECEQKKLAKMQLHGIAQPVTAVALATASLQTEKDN
# How it was run: as §1
# ERG = biological target: T4, ERG (Homo sapiens, UniProt P11308 1-479); settings: protein: recombinant; tags: N-terminal GST; dsDNA, one strand shown
# T4 sequence: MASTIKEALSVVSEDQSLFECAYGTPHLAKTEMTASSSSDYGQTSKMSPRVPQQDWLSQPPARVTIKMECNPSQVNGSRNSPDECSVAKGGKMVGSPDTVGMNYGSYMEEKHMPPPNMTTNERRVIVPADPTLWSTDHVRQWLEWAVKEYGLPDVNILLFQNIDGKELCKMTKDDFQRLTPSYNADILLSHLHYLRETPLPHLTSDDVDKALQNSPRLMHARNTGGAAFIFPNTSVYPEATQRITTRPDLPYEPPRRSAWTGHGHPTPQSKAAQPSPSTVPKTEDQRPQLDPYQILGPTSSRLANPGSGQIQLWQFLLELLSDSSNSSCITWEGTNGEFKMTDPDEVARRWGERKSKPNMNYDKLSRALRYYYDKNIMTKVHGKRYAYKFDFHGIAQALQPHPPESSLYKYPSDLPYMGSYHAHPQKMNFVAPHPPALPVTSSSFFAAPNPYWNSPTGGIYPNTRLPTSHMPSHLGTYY
# How it was run: as §1
# ELF1 = ELF1 (Homo sapiens, UniProt P32519 1-619); settings: protein: recombinant; tags: N-terminal GST; dsDNA, one strand shown
# How it was run: as §1
# EHF = biological target: T5, EHF (Homo sapiens, UniProt Q9NZC4 1-300); settings: protein: recombinant; tags: N-terminal GST; dsDNA, one strand shown
# T5 sequence: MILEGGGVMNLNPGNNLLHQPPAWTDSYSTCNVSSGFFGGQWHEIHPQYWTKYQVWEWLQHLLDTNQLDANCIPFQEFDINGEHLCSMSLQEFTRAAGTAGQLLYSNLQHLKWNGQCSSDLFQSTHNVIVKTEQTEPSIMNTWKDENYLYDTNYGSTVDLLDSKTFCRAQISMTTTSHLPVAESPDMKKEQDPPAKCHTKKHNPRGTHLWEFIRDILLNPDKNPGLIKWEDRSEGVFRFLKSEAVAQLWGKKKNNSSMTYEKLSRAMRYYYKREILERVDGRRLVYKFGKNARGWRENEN
# How it was run: as §1
# SPI1 = SPI1 (Homo sapiens, UniProt P17947 1-270); settings: protein: recombinant; tags: N-terminal GST; dsDNA, one strand shown
# How it was run: as §1
# SPIB = SPIB (Homo sapiens, UniProt Q01892 1-262); settings: protein: recombinant; tags: N-terminal GST; dsDNA, one strand shown
# How it was run: as §1
# ELK3 = biological target: T6, ELK3 (Homo sapiens, UniProt P41970 1-407); settings: protein: recombinant; tags: N-terminal GST; dsDNA, one strand shown
# T6 sequence: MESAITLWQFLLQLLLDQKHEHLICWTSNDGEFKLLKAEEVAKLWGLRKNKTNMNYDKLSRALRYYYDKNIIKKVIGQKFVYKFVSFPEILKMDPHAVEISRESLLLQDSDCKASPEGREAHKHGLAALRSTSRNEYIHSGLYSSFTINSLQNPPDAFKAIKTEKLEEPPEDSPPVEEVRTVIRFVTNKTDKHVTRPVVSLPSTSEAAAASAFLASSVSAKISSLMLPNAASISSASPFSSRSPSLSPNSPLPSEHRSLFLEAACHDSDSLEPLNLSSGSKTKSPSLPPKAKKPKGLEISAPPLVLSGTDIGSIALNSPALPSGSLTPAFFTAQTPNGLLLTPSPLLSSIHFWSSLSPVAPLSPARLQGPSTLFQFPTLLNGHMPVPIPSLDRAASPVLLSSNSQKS
# How it was run: as §1
# FEV = biological target: T7, FEV (Homo sapiens, UniProt Q99581 1-238); settings: protein: recombinant; tags: N-terminal GST; dsDNA, one strand shown
# T7 sequence: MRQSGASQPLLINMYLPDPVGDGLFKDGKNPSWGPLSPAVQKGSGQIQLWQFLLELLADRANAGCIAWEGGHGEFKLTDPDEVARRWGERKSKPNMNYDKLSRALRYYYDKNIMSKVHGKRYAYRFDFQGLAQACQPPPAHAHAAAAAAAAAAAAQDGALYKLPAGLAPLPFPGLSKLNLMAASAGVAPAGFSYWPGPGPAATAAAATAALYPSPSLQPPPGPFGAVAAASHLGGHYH
# How it was run: as §1
# ETV5 = ETV5 (Homo sapiens, UniProt P41161 1-510); settings: protein: recombinant; tags: N-terminal GST; dsDNA, one strand shown
# How it was run: as §1
# HSF1 = HSF1 (Homo sapiens, UniProt Q00613 1-529); settings: protein: recombinant; tags: N-terminal GST; chain copies: 3; dsDNA, one strand shown
# How it was run: as §1
# SPIC = biological target: T8, SPIC (Homo sapiens, UniProt Q8N5J4 1-248); settings: protein: recombinant; tags: N-terminal GST; dsDNA, one strand shown
# T8 sequence: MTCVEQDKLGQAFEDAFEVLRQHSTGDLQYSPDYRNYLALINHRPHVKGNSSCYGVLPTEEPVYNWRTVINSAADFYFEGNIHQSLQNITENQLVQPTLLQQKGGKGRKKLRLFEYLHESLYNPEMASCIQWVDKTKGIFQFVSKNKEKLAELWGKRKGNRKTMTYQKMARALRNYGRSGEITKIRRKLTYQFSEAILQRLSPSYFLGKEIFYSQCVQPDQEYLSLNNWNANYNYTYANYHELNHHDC
# How it was run: as §1
# ELF4 = ELF4 (Homo sapiens, UniProt Q99607 1-663); settings: protein: recombinant; tags: N-terminal GST; dsDNA, one strand shown
# How it was run: as §1
# ELK4 = biological target: T9, ELK4 (Homo sapiens, UniProt P28324-2 1-405); settings: protein: recombinant; tags: N-terminal GST; dsDNA, one strand shown
# T9 sequence: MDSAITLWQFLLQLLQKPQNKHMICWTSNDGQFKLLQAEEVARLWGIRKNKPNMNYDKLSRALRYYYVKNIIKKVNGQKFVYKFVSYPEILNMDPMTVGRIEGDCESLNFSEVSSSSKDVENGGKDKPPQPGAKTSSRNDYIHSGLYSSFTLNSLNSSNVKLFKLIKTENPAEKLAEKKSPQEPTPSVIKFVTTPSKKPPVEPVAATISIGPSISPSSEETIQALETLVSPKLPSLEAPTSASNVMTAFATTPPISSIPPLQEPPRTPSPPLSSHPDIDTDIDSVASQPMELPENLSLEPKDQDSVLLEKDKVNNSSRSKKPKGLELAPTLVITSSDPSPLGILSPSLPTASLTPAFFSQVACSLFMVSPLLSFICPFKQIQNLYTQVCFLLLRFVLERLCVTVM
# How it was run: as §1
# ETV2 = biological target: T10, ETV2 (Homo sapiens, UniProt O00321 1-342); settings: protein: recombinant; tags: N-terminal GST; dsDNA, one strand shown
# T10 sequence: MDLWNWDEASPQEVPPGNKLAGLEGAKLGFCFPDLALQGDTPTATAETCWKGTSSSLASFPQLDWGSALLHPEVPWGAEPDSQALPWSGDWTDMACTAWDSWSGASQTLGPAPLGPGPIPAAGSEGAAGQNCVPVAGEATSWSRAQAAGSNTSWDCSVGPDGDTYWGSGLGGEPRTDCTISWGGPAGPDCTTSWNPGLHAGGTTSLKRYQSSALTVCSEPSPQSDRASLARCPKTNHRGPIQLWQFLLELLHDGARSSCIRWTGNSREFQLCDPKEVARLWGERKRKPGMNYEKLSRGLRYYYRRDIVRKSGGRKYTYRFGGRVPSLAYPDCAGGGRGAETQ
# How it was run: as §1
# ELF3 = biological target: T11, ELF3 (Homo sapiens, UniProt P78545 1-371); settings: protein: recombinant; tags: N-terminal GST; dsDNA, one strand shown
# T11 sequence: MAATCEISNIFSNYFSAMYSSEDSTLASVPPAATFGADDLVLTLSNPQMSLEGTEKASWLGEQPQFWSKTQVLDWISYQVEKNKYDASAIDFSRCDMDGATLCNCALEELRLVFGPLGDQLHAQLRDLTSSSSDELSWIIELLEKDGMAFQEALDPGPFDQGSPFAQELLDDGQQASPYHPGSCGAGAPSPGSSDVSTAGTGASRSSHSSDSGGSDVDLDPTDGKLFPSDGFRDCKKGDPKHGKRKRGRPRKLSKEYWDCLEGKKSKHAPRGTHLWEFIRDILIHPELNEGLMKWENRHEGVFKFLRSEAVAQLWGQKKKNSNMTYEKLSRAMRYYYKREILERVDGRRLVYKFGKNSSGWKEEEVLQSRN
# How it was run: as §1
# CRX = CRX (Homo sapiens, UniProt O43186 1-299); settings: protein: recombinant; tags: N-terminal GST; dsDNA, one strand shown
# How it was run: as §1
# ETV1 = ETV1 (Homo sapiens, UniProt P50549 1-477); settings: protein: recombinant; tags: N-terminal GST; dsDNA, one strand shown
# How it was run: as §1
# Sequence of ETV5 (P41161 whole entry): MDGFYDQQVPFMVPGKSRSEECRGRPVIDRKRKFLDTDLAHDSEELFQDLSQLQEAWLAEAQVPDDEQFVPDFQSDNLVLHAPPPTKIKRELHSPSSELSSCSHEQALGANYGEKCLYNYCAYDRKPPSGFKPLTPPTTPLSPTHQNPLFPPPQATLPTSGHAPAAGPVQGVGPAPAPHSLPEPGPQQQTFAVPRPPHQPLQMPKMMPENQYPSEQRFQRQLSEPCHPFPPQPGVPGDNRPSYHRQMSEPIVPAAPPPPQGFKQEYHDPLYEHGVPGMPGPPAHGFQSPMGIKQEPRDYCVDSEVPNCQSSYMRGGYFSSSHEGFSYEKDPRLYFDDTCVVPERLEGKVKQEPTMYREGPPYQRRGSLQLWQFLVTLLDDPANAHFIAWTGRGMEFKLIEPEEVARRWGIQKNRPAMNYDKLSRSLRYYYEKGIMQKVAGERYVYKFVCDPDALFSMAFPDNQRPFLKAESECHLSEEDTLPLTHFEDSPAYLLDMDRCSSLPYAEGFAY
# Sequence of CRX (O43186 whole entry): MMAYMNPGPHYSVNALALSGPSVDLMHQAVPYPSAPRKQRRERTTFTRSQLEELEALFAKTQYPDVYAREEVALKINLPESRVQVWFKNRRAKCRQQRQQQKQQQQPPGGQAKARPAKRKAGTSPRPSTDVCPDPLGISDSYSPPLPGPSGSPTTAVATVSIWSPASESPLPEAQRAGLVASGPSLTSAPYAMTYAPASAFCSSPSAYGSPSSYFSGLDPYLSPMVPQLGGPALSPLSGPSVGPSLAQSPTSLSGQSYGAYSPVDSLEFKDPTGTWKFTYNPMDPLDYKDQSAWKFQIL
# Sequence of ETV1 (P50549 whole entry): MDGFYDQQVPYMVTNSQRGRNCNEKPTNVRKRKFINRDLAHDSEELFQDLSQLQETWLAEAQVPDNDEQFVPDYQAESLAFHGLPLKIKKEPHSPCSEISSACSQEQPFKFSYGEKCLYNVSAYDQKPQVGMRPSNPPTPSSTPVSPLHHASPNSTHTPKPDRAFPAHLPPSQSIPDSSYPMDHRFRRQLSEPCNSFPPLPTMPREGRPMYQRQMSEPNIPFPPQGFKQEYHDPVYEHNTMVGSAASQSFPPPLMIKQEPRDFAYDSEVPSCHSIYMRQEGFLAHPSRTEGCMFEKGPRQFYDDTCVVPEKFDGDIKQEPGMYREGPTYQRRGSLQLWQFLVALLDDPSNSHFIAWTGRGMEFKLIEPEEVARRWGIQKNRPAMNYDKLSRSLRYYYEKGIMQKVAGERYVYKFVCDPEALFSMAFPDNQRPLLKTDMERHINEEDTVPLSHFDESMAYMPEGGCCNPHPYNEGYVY
# Sequence of ELF4 (Q99607 whole entry): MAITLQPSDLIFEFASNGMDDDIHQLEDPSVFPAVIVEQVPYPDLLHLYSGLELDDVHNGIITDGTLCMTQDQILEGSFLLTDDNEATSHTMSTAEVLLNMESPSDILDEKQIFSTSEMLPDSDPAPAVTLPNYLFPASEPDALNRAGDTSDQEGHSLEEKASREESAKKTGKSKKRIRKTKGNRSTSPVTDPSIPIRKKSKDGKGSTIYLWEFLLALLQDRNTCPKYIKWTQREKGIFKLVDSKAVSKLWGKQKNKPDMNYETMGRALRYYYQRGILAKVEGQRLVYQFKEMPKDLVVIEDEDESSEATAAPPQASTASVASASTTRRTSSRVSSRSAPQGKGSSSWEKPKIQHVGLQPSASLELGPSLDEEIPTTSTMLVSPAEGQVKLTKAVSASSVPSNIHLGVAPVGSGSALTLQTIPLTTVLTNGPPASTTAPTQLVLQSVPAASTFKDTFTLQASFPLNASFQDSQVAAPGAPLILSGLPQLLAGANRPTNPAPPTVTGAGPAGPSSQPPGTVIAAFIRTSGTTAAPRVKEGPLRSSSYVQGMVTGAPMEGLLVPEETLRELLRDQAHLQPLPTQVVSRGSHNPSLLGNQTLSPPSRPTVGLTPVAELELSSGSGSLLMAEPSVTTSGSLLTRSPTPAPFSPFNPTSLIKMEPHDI
# Sequence of HSF1 (Q00613 whole entry): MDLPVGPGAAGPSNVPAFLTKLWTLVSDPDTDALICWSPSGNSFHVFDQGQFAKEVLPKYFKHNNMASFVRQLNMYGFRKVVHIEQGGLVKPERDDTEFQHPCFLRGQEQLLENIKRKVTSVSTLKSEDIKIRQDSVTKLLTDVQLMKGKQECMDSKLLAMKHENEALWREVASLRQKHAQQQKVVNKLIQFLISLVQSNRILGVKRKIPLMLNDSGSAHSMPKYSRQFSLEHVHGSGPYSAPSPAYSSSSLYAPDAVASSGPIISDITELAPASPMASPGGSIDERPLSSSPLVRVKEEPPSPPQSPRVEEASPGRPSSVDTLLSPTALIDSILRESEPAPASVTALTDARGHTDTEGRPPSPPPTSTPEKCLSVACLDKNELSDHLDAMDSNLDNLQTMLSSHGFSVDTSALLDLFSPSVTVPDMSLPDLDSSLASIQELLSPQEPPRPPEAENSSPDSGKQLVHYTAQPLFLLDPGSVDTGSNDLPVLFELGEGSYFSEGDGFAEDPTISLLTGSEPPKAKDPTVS
# Sequence of SPIB (Q01892 whole entry): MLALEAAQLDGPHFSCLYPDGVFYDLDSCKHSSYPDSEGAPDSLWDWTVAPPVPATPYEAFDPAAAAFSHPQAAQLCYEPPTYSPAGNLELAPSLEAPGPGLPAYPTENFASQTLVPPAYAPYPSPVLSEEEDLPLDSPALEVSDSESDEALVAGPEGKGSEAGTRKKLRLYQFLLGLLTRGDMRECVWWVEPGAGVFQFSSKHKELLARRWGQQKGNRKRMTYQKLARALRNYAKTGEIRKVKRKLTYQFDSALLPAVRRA
# Sequence of ELF1 (P32519 whole entry): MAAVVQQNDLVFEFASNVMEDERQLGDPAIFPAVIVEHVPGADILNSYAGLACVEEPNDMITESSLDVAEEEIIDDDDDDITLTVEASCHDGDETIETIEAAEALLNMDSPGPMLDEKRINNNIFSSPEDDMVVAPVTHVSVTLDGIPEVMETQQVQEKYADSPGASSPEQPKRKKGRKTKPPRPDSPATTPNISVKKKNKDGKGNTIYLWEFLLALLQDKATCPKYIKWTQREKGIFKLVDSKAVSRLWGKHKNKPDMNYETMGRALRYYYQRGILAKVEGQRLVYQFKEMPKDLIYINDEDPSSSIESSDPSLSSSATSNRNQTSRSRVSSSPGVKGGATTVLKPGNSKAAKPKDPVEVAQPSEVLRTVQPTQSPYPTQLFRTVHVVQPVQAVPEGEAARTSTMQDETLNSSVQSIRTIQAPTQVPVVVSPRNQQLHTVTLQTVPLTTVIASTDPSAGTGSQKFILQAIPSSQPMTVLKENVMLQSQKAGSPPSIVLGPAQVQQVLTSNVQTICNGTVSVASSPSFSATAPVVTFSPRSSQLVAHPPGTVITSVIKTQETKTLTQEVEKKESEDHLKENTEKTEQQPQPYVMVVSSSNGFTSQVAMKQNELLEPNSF
sequence,measurement,setting,value
CTCATC,binding signal,FLI1,"1.5 fold enrichment (6-mer frequency, TF over GST control)"
same,binding signal,ELK1,"1.36 fold enrichment (6-mer frequency, TF over GST control)"
same,binding signal,GABPA,"1.41 fold enrichment (6-mer frequency, TF over GST control)"
same,binding signal,ERG,"1.34 fold enrichment (6-mer frequency, TF over GST control)"
same,binding signal,ELF1,"1.35 fold enrichment (6-mer frequency, TF over GST control)"
same,binding signal,EHF,"1.35 fold enrichment (6-mer frequency, TF over GST control)"
same,binding signal,SPI1,"1.21 fold enrichment (6-mer frequency, TF over GST control)"
same,binding signal,SPIB,"1.41 fold enrichment (6-mer frequency, TF over GST control)"
same,binding signal,ELK3,"1.47 fold enrichment (6-mer frequency, TF over GST control)"
same,binding signal,FEV,"1.34 fold enrichment (6-mer frequency, TF over GST control)"
same,binding signal,ETV5,"1.34 fold enrichment (6-mer frequency, TF over GST control)"
same,binding signal,HSF1,"1.27 fold enrichment (6-mer frequency, TF over GST control)"
same,binding signal,SPIC,"1.49 fold enrichment (6-mer frequency, TF over GST control)"
same,binding signal,ELF4,"1.35 fold enrichment (6-mer frequency, TF over GST control)"
same,binding signal,ELK4,"1.32 fold enrichment (6-mer frequency, TF over GST control)"
same,binding signal,ETV2,"1.45 fold enrichment (6-mer frequency, TF over GST control)"
same,binding signal,ELF3,"1.49 fold enrichment (6-mer frequency, TF over GST control)"
same,binding signal,CRX,"1.32 fold enrichment (6-mer frequency, TF over GST control)"
same,binding signal,ETV1,"1.4 fold enrichment (6-mer frequency, TF over GST control)"

# From article PMC7862700, “An all-to-all approach to the identification of sequence-specific readers for epigenetic DNA modifications on cytosine”
